This is a sample that favours compounds with a hit; in the whole collection about 3.8% have one here.
ATXN2 expr inh = reduces ATXN2 reporter expression in HEK-293 cells; HEK-293 ATXN2-luciferase reporter, luminescence, 24 h; Potency, µM (titrated, usually from 57 µM), hits mostly inhibitors; 360,000 compounds, 0.72% hits; further: nearly all actives have a fitted effect of over 55% in size
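qHTS (up to 57 uM final) was run with 24 h compound exposure of reporter cells at 37 °C. Each well was multiplexed: SteadyGlo luminescence measured ATXN2-luciferase expression after a fluorogenic Gly-Phe-AFC viability readout (25 uM final).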
TGFb SMAD3 inh = blocks TGF-b signaling | Potency, µM (doses to about 46.1 µM), usual class: inhibitors | HepG2 CAGA-GFP TGF-b/SMAD3 reporter, GFP fluorescence, 18 h; TGF-beta stimulated, 500 pg/mL final | AID 588855 | 410,000 compounds, 1.2% hits; further: nearly all actives have a fitted effect of over 65% in size
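GFP signal (ex488/em500-530) from TGF-beta-stimulated HEPG2 CAGA-GFP cells, 500 pg/mL final, 18 h at 37 degrees C in DMEM plus 1% FBS, normalized to unstimulated and DMSO-stimulated controls.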
HT1080NT lethal = kills 2HG-producing HT-1080-NT fibrosarcoma cells | HT-1080-NT fibrosarcoma viability, CellTiter-Glo ATP luminescence, 48 h | Potency, µM (doses to about 46.1 µM), usual class: cytotoxic | 360,000 compounds, 1.6% hits | AID 686970;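 further: NT is the 2HG producing partner of a matched IDH1 knockdown line; nearly all actives have a fitted effect of over 55% in size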
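HT-1080-NT fibrosarcoma cells (2HG-overproducing), 750 cells/well in RPMI with 5% FBS, dosed after 2 h and incubated 48 h at 37C. CellTiter-Glo luminescence normalized to DMSO and no-cell wells; concentration-response curves fitted and classed.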
HepG2 tox = counter-screen for TGF-b inhibitors: cytotoxicity in HepG2 cells; HepG2 CAGA-GFP viability, ATP luminescence, 18 h; Potency, µM (highest dose often 46.1 µM), usual class: cytotoxic; 410,000 compounds, 0.76% hits; AID 588856
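HepG2 CAGA-GFP cells (1000/well, DMEM with 1% FBS) received compound, then TGF-beta at 500 pg/mL final, and were incubated 18 hours at 37 degrees C. Viability was read by CellTiter-Glo luminescence. Media-only wells were set as complete cell-killing and DMSO as no toxicity.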
ATXN viability = cell viability loss in ATXN counter-screen; S2 cells (HEK-293 line with an ATXN2-luciferase reporter) viability, CellTiter-Fluor protease fluorescence, 24 h; Potency, µM (highest dose often 56.7 µM), most hits filed as cytotoxic; 400,000 compounds, 0.49% hits; AID 651635; further: nearly all actives have a fitted effect of over 40% in size
HT1080 IDH1KD tx = HT-1080 IDH1 knockdown cell toxicity (counter line) | 360,000 compounds, 2% hits | AID 686971 | HT-1080 IDH1 knockdown viability, ATP luminescence, 48 h | Potency, µM (highest dose often 46.1 µM), usual class: cytotoxic
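IDH1KD HT-1080 cells, 750/well, RPMI + 5% FBS; compound pinned after 2 h settling; 48 h, 37 °C; CellTiter-Glo luminescence; % activity normalised to DMSO and no-cell wells; curves fitted, classed by r2 and efficacy.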
Numbers stand for hits; i = inactive; ? = inconclusive; nt = no result shown; [ ] = dose if it differs, or a comment. The call rests on the fitted dose curve; in most records, active means well fitted curve in the direction sought with a large enough effect; inconclusive means small, poorly fitted or top-dose-only effect, or another doubt; inactive means no such curve, though single readings can be large; an effect the other way counts as inactive or inconclusive.

SMILES	ATXN2 expr inh	TGFb SMAD3 inh	HT1080NT lethal	HepG2 tox	ATXN viability	HT1080 IDH1KD tx
COc1ccc(Cc2c3cc(OC)c(OC)cc3cc[n+]2C)cc1OC	i	i	i	i	i	i
Cc1cc2nc3ccc(=[N+](C)C)cc-3sc2cc1N	7.1µM	?	8.2µM	8.9µM	13µM	4.1µM
CC[N+](C)(C)CC/C=C1/c2ccccc2Sc2ccc(Cl)cc21	i	i	i	i	i	?
O=C(Nc1ccc2c(c1)OCCO2)C(c1ccc(C(F)(F)F)cc1)n1c(=O)c(-c2cc3ccccc3[nH]2)nc2ccccc21 (stereo unspecified)	nt	nt	?	nt	nt	16µM
CCCCCCCCCCCCCCCC[n+]1ccc(C)cc1	nt	?	nt	i	nt	nt
O=C(O)c1cccc(NC(=O)c2cccc(NC(=O)C3CCCO3)c2)c1 (stereo unspecified)	8.91µM	i	i	i	i	i
O=C1NC[C@H](Cc2ccccc2)N(C[C@@H]2CCCN2C[C@H](Cc2ccccc2)N2C[C@H](Cc3ccccc3)N(CC3CCCCC3)C(=O)C2=O)C1=O	?	17.8µM	?	i	nt	?
Cc1ccc(C)c(NC(=O)C(=O)NCCc2csc(-c3ccc(C(F)(F)F)cc3)n2)c1	nt	i	nt	i	nt	nt
CCC(C)(C)c1ccc(OCCCC[n+]2ccccc2)c(C(C)(C)CC)c1	?	?	16.4µM	i	i	?
O=C(C1CCCCC1)N1CC(=O)N2CCCc3ccccc3C2C1 (stereo unspecified)	i	nt	nt	nt	i	nt
COc1ccccc1CNc1ncnc2sc(C(=O)N3CCN(C)CC3)c(C)c12	nt	nt	nt	nt	i	nt
CCN(C(=O)Cn1c(SCc2ccccc2F)nc2cccnc21)c1ccccc1	nt	?	nt	i	nt	nt
Cc1ccc(NC(=O)c2nc(SCc3ccccc3F)ncc2Cl)cc1	nt	i	nt	i	nt	nt
COc1cc(OC)c2nc(-c3cc4c(c(OC)c3)OCCN(C(=O)CC3NC(=O)c5ccccc53)C4)cc(C)c2c1 (stereo unspecified)	nt	nt	nt	nt	i	nt
CN(CC(=O)NC1CC1)S(=O)(=O)c1ccc(F)cc1	i	i	i	i	i	i
Cc1ccc(C(=O)Sc2cccccc2=O)cc1	?	0.891µM	?	1.41µM	nt	1.64µM
O=C(NCCc1ccccc1)c1coc(=O)c(Br)c1	i	?	21µM	i	?	23µM
O=c1[nH][nH]c2c1[C@H](CCc1cccc(Cl)c1)O[C@H](C1CC1)C2	i	nt	i	nt	?	i
COc1ccc(NC(=O)/C(C#N)=C\c2cc(C)n(-c3ccc4c(c3)OCO4)c2C)cc1	?	i	1.8µM	i	i	2.1µM
O=C1O[C@H]2[C@H](O)[C@@H]1OC(O)[C@H]2O (stereo partly specified)	nt	nt	nt	nt	i	nt
Cc1ccc(C2(CCNC(C)c3cccs3)CCOC(C(C)C)C2)cc1 (stereo unspecified)	i	?	16µM	i	i	?
OC[C@@H]1[C@@H](c2ccc(Cl)cc2)C(c2cccc(Cl)c2)=NN1c1ccccc1	?	11µM	?	13µM	nt	i
N#Cc1nc(-c2ccc(OCc3ccc(Cl)cc3)cc2)oc1N1CCCCCC1	nt	i	nt	i	nt	nt
CCCCOCCCNC(=O)C[C@@H]1C[C@@]2(C(=O)OC)CC(C)(C)CC=C2N(Cc2cccc3ccccc23)C1=O	nt	nt	?	nt	nt	21µM
CCCCN(CCCC)CC(O)c1cc(Cl)cc2c1-c1ccc(Cl)cc1/C2=C/c1ccc(Cl)cc1 (stereo unspecified)	25µM	nt	nt	nt	?	nt
SMILES	ATXN2 expr inh	TGFb SMAD3 inh	HT1080NT lethal	HepG2 tox	ATXN viability	HT1080 IDH1KD tx
CCc1cc(=O)oc2cc3occ(C)c3cc12	i	i	i	i	i	i
CCOc1ccccc1Nc1sc(C(=O)c2ccccc2)c(N)c1C(=O)Nc1ccc(F)cc1	i	14µM	nt	i	i	nt
CC(C)(C)n1ncc2c(=O)n(Cc3cccc(Cl)c3Cl)cnc21	nt	i	nt	i	nt	nt
CCCCC(=O)OC1=C(C(=O)c2ccccc2)N(C)S(=O)(=O)c2ccccc21	i	18µM	nt	i	i	nt
CCOc1ccccc1CNC(=O)C1CCCN(c2nnc(C)c3c(C)n(-c4ccccc4)nc23)C1 (stereo unspecified)	?	?	20.6µM	i	7.94µM	18.4µM
O=C(NN=Cc1ccccc1O)c1cccc([N+](=O)[O-])c1	?	i	0.29µM	i	?	1.2µM

Source: PubChem BioAssay
